# Rows were chosen to be rich in hits. Some 4% of all compounds tested hit in one or more screens of this group.
# TWEAK-Fn14 inh = inhibitors of TWEAK-Fn14 interaction signaling. TWEAK-stimulated Fn14 reporter cells, luciferase luminescence, 8 h. inhibition, % at 10 µM. 360,000 compounds, 2% hits. AID 1159606; in the data active = inhibition above about 50%
# MITF TRPM1 inh = reduces MITF-dependent TRPM1 promoter luciferase signal. SK-MEL-5 TRPM1 promoter luciferase, 24 h. inhibition, % at 12.5 µM. 330,000 compounds, 0.83% hits;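 active = mean inhibition across replicates of 60% or more, whatever share of single replicates reaches that level; inconclusive = some that reach 60%, reason not given; inactive = mean inhibition across replicates below 60%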
# EBV LMP1 NFkB = reduces LMP1-driven NF-kappaB luciferase signal; LMP1-induced NF-kappaB luciferase reporter cells, luminescence; inhibition, % at 12.5 µM; 350,000 compounds, 0.69% hits; in the data active = inhibition above about 41%; inconclusive = no clear call, values can overlap the other calls;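 note: 0% = neutral control wells and 100% = reference inhibitor control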
# TROY signal inh = TROY signaling inhibition; Q293 LMP1-TROYcd NF-kB luciferase reporter, 4 h; inhibition, % at 10 µM; 360,000 compounds, 0.98% hits;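 active = compounds whose plate-normalised and pattern-corrected inhibition of the luciferase reporter signal at the single screening dose is 50% or more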
# Peg3 prom inh-1 = Peg3 promoter activity inhibition; HeLa PEG-Prom luciferase reporter, luminescence, overnight; inhibition, % at 20 µM; 360,000 compounds, 1.7% hits;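 active = inhibition of at least 50% at 20 µM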
# HIF-2a block = blocks HIF-2a reporter activity | 786-0 RCC cells HIF-2a reporter, luciferase luminescence, overnight | inhibition, % at 18.8 µM | 360,000 compounds, 0.72% hits | AID 624352;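 active = inhibition of the luminescence signal of 40% or more relative to plate controls, in a single-dose primary screen at 18.75 µM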
# Peg3 prom inh-2 = Peg3 promoter inhibition confirmation | AID 602417 | HeLa PEG-Prom luciferase reporter, luminescence, overnight | inhibition, % at 20 µM | 1,300 compounds, 84% hits | shares compounds with Peg3 prom inh-1;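 active = at 20 µM dose, 40% or more inhibition averaged across four replicates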
# Active calls of the source: *; u = inconclusive; x = not tested or not shown.
SMILES,TWEAK-Fn14 inh,MITF TRPM1 inh,EBV LMP1 NFkB,TROY signal inh,Peg3 prom inh-1,HIF-2a block,Peg3 prom inh-2
CCCCN(C)CCNC(=O)c1cc(-c2cccnc2)nc2ccc(S(=O)(=O)N3CCC(C)CC3)cc12,29,12,-18,-20,96*,25,74*
O=C(O)CCC(=O)NNC(=O)COc1ccc(Cl)cc1Cl,-19,7,-4,-7,3,15,x
O=C1C=C(Nc2ccc(O)cc2)C(=O)c2ccccc21,10,50,3,-23,-213,-221,x
O=C(Nc1ccc(-c2nc3ccccc3o2)cc1)c1ccc(N2CCOCC2)c([N+](=O)[O-])c1,45,30,5,32,51*,-82,48*
COc1ccc(C(O)(CC(C)C)C(CN2CCOCC2)c2ccccc2)cc1 (stereo not drawn),4,3,-6,13,71*,-2,73*
Cc1cc(=O)n2cccc(O)c2n1,-7,-7,2,1,16,2,x
CCC(=O)NC(c1cccs1)c1cc(Cl)c2cccnc2c1O (stereo not drawn),13,52,21,-5,56*,21,58*
C[C@H](c1ccccc1)N1C[C@@H](COCc2ccccc2)Oc2cc(N3CC[C@@H](N(C)C)C3)ccc2S1(=O)=O,-2,x,x,-6,x,3,x
CCCC(=O)NNC(=O)CCC(=O)Nc1ccccc1Cl,7,2,-13,-4,0,18,x
COc1cc2c(cc1OC)CN(C(=O)Cc1c(F)cccc1Cl)CC2,10,-4,-1,-16,1,13,x
CN=c1scc(-c2cccs2)n1/N=C/c1ccccc1O,108*,87*,85*,88*,91*,90*,95*
O=C(COC(=O)Cc1ccc(S(=O)(=O)N2CCOCC2)s1)Nc1ccccc1,12,4,-6,-19,-3,7,x
Cc1ccc(C(=O)Nc2cc3ccccc3oc2=O)cc1,102*,91*,79*,88*,90*,49*,62*
Cc1c(N(C)C(=O)COc2ccc3ccccc3c2)c(=O)n(-c2ccccc2)n1C,18,17,-6,9,-13,9,x
CCOC(=O)c1c(NC(=O)COC(=O)CCCOc2ccc(OC)cc2)sc(C(=O)N(C)C)c1C,-26,2,-1,4,8,-9,x
CCN1CCN(C(c2ccc(C(F)(F)F)cc2)c2ccc3cccnc3c2O)CC1 (stereo not drawn),-12,66*,14,21,55*,49*,60*
O=S(=O)(c1ccc(Cl)cc1)N1CCN(Cc2ccc(O)c3ncccc23)CC1,-2,64*,34,20,52*,8,56*
Cc1cc(C)c2nc(NNC(=O)c3ccc(S(=O)(=O)N4CC(C)CC(C)C4)cc3)sc2c1 (stereo not drawn),15,69*,38,0,94*,-36,99*
COc1cccc(CN2CCC(C)(Oc3cccc(Cl)c3)C2)c1OC (stereo not drawn),2,x,x,-3,-11,-1,x
COc1ccc(S(=O)(=O)N(CC(=O)NC2CCCCC2)c2ccc(F)cc2)cc1,14,0,-2,12,10,21,x
CC1CCN(C(=O)CCC(=O)Nc2ccc([N+](=O)[O-])cc2)CC1,5,x,-7,-10,-22,-2,x
COC12CC(=O)C(C(C)=O)=C(O)C1(C)c1c(O)c(C)c(O)c(C(C)=O)c1O2 (stereo not drawn),16,x,x,-2,14,22,x
O=C1Nc2ccccc2C(=O)N(C2CCCC2)C1C(=O)NC1CC1 (stereo not drawn),x,x,x,x,x,1,x
O=C(c1cc(Cl)ccc1Cl)N1CCN(c2ccccn2)CC1,13,7,-6,14,1,-3,x
Cc1cc(=O)oc2cc(OCC(=O)Nc3nnc(CC(C)C)s3)ccc12,-3,-7,3,12,-13,17,x
SMILES,TWEAK-Fn14 inh,MITF TRPM1 inh,EBV LMP1 NFkB,TROY signal inh,Peg3 prom inh-1,HIF-2a block,Peg3 prom inh-2
Cc1csc2nc(COC(=O)c3ccc(Cl)c([N+](=O)[O-])c3)cc(=O)n12,-49,34,-6,12,59*,5,-1
Cc1cccc(-n2cc(-c3ccccc3)c3c(N4CCOCC4)ncnc32)c1,-19,8,8,35,69*,27,82*
Cc1ccc(C(=O)c2no[n+]([O-])c2C(=O)c2ccc(C)cc2)cc1,53*,79*,1,-9,107*,-40,100*
NC(=O)c1cccc(Nc2nc(C(N)Cc3ccc(C(F)(F)F)cc3)cs2)n1 (stereo not drawn),-34,x,x,4,27,-14,x
COc1cc(CNC(C)(C)CO)cc(Br)c1OCc1ccc(Cl)cc1,-17,-13,-10,-10,81*,-18,91*
COc1ccc(-c2cc(C(=O)N3CCN(c4ncccn4)CC3)c3ccccc3n2)c(OC)c1,27,-2,6,11,53*,9,45*
COc1ccc(NC(=O)c2cc3ccccc3oc2=O)cc1,100*,x,73*,74*,55*,-2,34
Cc1nc(C)c(C(=O)N/N=C/c2cc(Br)ccc2O)s1,17,63*,21,29,50*,7,61*
COc1ccccc1N1CCN(C(=O)C(Sc2ccccc2)c2ccccc2)CC1 (stereo not drawn),-12,14,-7,9,52*,24,41*
Cc1cccc(C(=O)Oc2ccc(/C=N/NC(=O)c3ccccc3O)cc2)c1,-1,-53,-10,48,-187,-151,x
COc1ccc(-c2sc3ccccc3c2-c2ccc(OCCN3CCCCC3)cc2)cc1,-8,-18,-11,-9,96*,6,79*
CC1(C)CC(N2CCC(=O)NC2=S)CC(C)(C)N1,-8,0,-2,6,-10,17,x
COc1cc(C(=O)N/N=C(\c2ccccc2)c2ccccn2)cc(OC)c1OC,-91,78*,23,14,107*,29,81*
COc1ccc2c(C#CCCO)c(-c3ccc(S(C)(=O)=O)cc3)sc2c1,-27,-2,-60,-44,50*,10,42*
Cc1ccc(S(=O)(=O)N2CCOCC2)cc1NC(=O)CN1CCN(C)CC1,1,-4,1,5,8,11,x
CC1CCCCN1S(=O)(=O)c1ccc(C(=O)N(CCCN(C)C)c2nc3ccc(Br)cc3s2)cc1 (stereo not drawn),-42,95*,5,-29,81*,-27,93*
COc1ccccc1CNCC(O)Cn1c2ccccc2c2ccccc21 (stereo not drawn),-25,84*,-17,-3,111*,23,97*
CCCCOc1ccc(C(=O)NCC(=O)NCCCn2nc(C)cc2C)cc1,9,5,-6,-15,-11,6,x
CC(=O)c1sc2c(c1OC(=O)c1ccc(Cl)cc1Cl)c(=O)n(-c1ccccc1)c(=S)n2-c1ccccc1,49,63*,-4,-73,80*,37,59*

# Source: PubChem BioAssay
